From PubChem BioAssay AID1030 (National Center for Advancing Translational Sciences (NCATS), 2008) come the findings set out here.

The campaign covered roughly 220,000 compounds. About 16,000 (7.3%) were called active. Another 25% or so got no clear call; they are omitted. Calls come from the whole dose curve; as a rule, active = well fitted inhibition curve with a large enough effect (not every such curve was filed as active); inconclusive = small, poorly fitted or top-dose-only effect, or another doubt; inactive = no such curve, though single readings can be large or run the other way. The list comes from a sample in which actives are over-represented; it also holds similar structures and randomly drawn compounds.
Potency is the fitted concentration of half-maximal effect.

In the assay the target is Aldehyde dehydrogenase 1A1 (Homo sapiens) (UniProt P00352). The assay is described as follows: qHTS Assay for Inhibitors of Aldehyde Dehydrogenase 1 (ALDH1A1).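 For activity, negative = inhibition: plate controls were no enzyme wells and a reference inhibitor.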 As to conditions: Purified ALDH1A1, NADH fluorescence, propionaldehyde substrate; series mostly up to 75.3 µM; activity, negative = inhibition: at the top concentration.
Aldehyde dehydrogenase 1A1 (Homo sapiens), sequence (P00352 whole entry, looked up): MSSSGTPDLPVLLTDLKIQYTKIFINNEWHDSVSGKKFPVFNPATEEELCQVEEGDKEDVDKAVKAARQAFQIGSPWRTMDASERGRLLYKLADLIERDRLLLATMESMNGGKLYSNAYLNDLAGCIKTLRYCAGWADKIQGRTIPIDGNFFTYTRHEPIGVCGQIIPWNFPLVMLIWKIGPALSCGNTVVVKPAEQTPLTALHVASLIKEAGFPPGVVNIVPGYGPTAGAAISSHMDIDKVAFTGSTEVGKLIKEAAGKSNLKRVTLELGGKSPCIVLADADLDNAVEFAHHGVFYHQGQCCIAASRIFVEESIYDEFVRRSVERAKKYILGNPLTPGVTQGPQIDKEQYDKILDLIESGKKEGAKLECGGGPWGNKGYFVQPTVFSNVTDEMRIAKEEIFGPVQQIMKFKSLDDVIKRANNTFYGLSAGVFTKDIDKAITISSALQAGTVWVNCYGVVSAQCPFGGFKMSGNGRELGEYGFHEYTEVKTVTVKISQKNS
For `COc1cc(OC)cc(C(=O)OCC(=O)Nc2ccc(F)cc2F)c1`, the “activity, negative = inhibition” value is 10.8% (inactive).

Consider `CCN(c1ccccc1)S(=O)(=O)c1cccc(C(=O)O)c1`, for which the “activity, negative = inhibition” value is 13.3% (inactive). Same read-out and setting: under `Cc1cc(C)n(CCNC(=O)CC2C(=O)NCCN2Cc2ccc(C)o2)n1` (stereo not given) stands -0.0057% (inactive); under `CCOC(=O)c1ccccc1C(=O)N1CCOCCOCCOCC1`, 9.52% (inactive). In the case of `c1ccc(CN2CCC(N=C3NN=C(c4ccc5c(c4)OCCO5)CS3)CC2)cc1`, the “activity, negative = inhibition” value was -9.87% (inactive). As to `COc1cc(NC(=S)NNC(=O)CC(C)C)c(OC)cc1Cl`, the Potency is 25.1 µM (active). As for `CC(=O)[C@H](C(c1ccccc1)N1CCOCC1)N1CCOCC1` (stereo not given in full), the activity, negative = inhibition is -3.8% [at 13.5 µM] (inactive). Regarding `CNC(=O)COc1ccc(S(=O)(=O)Nc2ccccc2)cc1`, the “activity, negative = inhibition” value is -2.45% (inactive).

Consider `O=S(=O)(NCCSc1ccccn1)c1ccc(Cl)cc1`, for which the “activity, negative = inhibition” value is -15.3% (inactive). With `COc1cc(SC)ccc1C(=O)Nc1nc(C)cs1`, the “activity, negative = inhibition” value was 7.61% (inactive). Regarding `CCN(CC)CCNc1nc(-c2ccc(OC(F)F)cc2)c(C)s1`, the “activity, negative = inhibition” value is -2.65% (inactive). Take `O=C(c1cn2ccccc2n1)N1CCc2c([nH]c3ccccc23)C1c1ccccn1` (stereo not given): the “activity, negative = inhibition” value is 1.57% (inactive). Turning to `COc1cc(OC)cc(C(=O)NCCSCc2ccco2)c1`, the “activity, negative = inhibition” value is 5.75% (inactive). Take `COc1ccc(C(=O)NC(=S)Nc2ccc(N3CCCC3)cc2)cc1OC`: the Potency was 3.55 µM (active). Turning to `COc1cccc(CNC(=O)c2n[nH]c3ccccc23)c1`, the “activity, negative = inhibition” value was 0.331% (inactive). For `Cc1ccc(NC(=S)NCCN2CCOCC2)cc1`, the “activity, negative = inhibition” value is 3.09% (inactive). Consider `O=C(Nc1ccc(Br)cn1)c1ccc([N+](=O)[O-])o1`, for which the “activity, negative = inhibition” value was -5% (inactive). For `COc1ccc(-c2nn(-c3ccccc3)cc2CN2CCCO2)c(F)c1`, the “activity, negative = inhibition” value is -7.57% (inactive). On the same count and under the same terms, the same measure for `Cc1cccc(C)c1NC(=O)Nc1ccccc1-n1ccnc1`: 0.169% (inactive).

`Cn1cc(CN2CCCC(CO)C2)c(-c2ccc(Oc3ccccc3)cc2)n1` (stereo not given): the “activity, negative = inhibition” value is -3.15% (inactive). For the molecule `CC(N)(C(=O)O)c1ccc(-c2nn[nH]n2)cc1` (stereo not given), the “activity, negative = inhibition” value was -9.71% (inactive).

Regarding `O=C(NCc1ccc2c(c1)OCO2)c1ccc2c(c1)C(=O)N(CC1CCCO1)C2=O` (stereo not given), the Potency is 1.58 µM (active). `Cn1cnc([N+](=O)[O-])c1Sc1n[nH]c(N)n1`: the “activity, negative = inhibition” value was 0.133% (inactive). For the molecule `O=C1C=CC(=O)N1c1ccc(N2CCCCC2)cc1`, the Potency was 0.251 µM (active). Take `CCOC(=O)CNC(=O)/C(=C\c1ccc(F)cc1)NC(=O)c1ccccc1`: the “activity, negative = inhibition” value was 16.3% (inactive). On to `COc1cccc(OC)c1C(=O)Nc1nnc(C(C)C)s1`, for which the Potency is 7.08 µM (active).

Consider `COc1ccc(N(CC(=O)NC2CCCC2)C(=O)CS(=O)CC(=O)Nc2ccc3c(c2)OCO3)cc1` (stereo not given), for which the “activity, negative = inhibition” value was 16.1% (inactive). Regarding `Cc1cc(-c2nnc(CCC(=O)NC(c3ccccc3)c3ccccc3)o2)no1`, the “activity, negative = inhibition” value was -6.35% (inactive).

Turning to `Cc1nc(N)[nH]c(=O)c1Oc1cccc(C(F)(F)F)c1`, the “activity, negative = inhibition” value is 11.3% (inactive). With `Cc1cccc(C(=O)OCC(=O)NCC(C)C)c1O`, the “activity, negative = inhibition” value is 4.6% (inactive). Still for that read-out and setting: under `CC(=O)c1cnc(-c2ccccc2)s1` stands -9.73% (inactive); under `Cc1ccc2cc(C)c(N3CCC(C)CC3)nc2c1`, 2.97% (inactive); under `COc1ccc(/C=N/n2c(C)cc(C)cc2=O)cc1`, 3.71% (inactive). With `O=C(NCc1nnc(SCC(=O)N2CCCc3ccccc32)o1)c1ccccc1F`, the Potency was 28.2 µM (active). For `CSC1=N/C(=C\c2ccc3c(c2)OCO3)C(=O)S1`, the “activity, negative = inhibition” value is 13.1% (inactive). On the same count and under the same terms, the same measure for `CCC(C)CN1CCC(CO)(Cc2ccccc2Cl)CC1` (stereo not given): 6.32% (inactive). Consider `O=C(/C=C/c1ccc(N2CCOCC2)cc1)c1ccccc1`, for which the Potency is 31.6 µM (active).

Turning to `O=C(CSc1ncn[nH]1)NCc1ccc2c(c1)OCO2`, the “activity, negative = inhibition” value is 5.55% (inactive). Same read-out and setting: the same measure for `C/C(=N\Nc1nc(N2CCOCC2)nc(N2CCOCC2)n1)c1ccc([N+](=O)[O-])cc1`: -6.49% (inactive); for `Cc1c(C=O)c2ccccc2n1CC(=O)O`: 2.12% (inactive). For the molecule `CC(C)N1CCC(N2CCN(Cc3cccnc3)CC2CCO)CC1` (stereo not given), the “activity, negative = inhibition” value was 1.27% (inactive). Still for that read-out and setting: under `CC(=O)C1C(c2ccc(Cl)cc2)NC(=O)NC1(O)C(F)(F)F` (stereo not given) stands 8.56% (inactive). Consider `O=C(NC1CCCCC1)C1CCCN(S(=O)(=O)c2ccc(Br)s2)C1` (stereo not given), for which the “activity, negative = inhibition” value was 2.8% (inactive). Same read-out and setting: the same measure for `CCN(CC)C(=O)C(=O)Nc1cccc(Br)c1`: -4.49% (inactive). On to `CN(C)/C=C1\C=C(c2ccccc2)OC1=O`, for which the Potency was 10 µM (active). As for `O=C(Nc1cccc(NC(=O)N2CCN(c3ccccc3)CC2)c1)N1CCN(c2ccccc2)CC1`, the “activity, negative = inhibition” value was -6.69% (inactive). For the molecule `CC(=O)Nc1ccc(OCCC[n+]2cccc(C(=O)[O-])c2)cc1`, the “activity, negative = inhibition” value is -5.74% (inactive). On to `Cc1ccc(COc2ccc(C(=O)NN)cc2)cc1`, for which the Potency is 1 µM (active). In the case of `COc1ccccc1CNC(=O)COc1ccc(C)nc1[N+](=O)[O-]`, the “activity, negative = inhibition” value was 8.34% (inactive). The same measure, in the same setting: the same measure for `Cc1ccc(NC(=O)Cn2c(=O)n(CCC(=O)NC3CCN(Cc4ccccc4)CC3)c(=O)c3ccccc32)cc1`: 8.09% (inactive); for `CC12C(=O)N(c3ccccc3)C(=O)C1C(c1ccccc1)N1CCCN12` (stereo not given): 3.9% (inactive). Turning to `CCOC(=O)c1ccc(COC(=O)c2cc(=O)[nH]c3ccccc23)o1`, the “activity, negative = inhibition” value is -5.02% (inactive).

Regarding `COc1ccc(-c2nc3c(c4c2C[C@H](c2ccccc2)OC4)CN(C(=O)C2CC2)CC3)c(C)c1`, the Potency is 0.398 µM (active).

For `COc1cc(CNc2ncn[nH]2)ccc1OCc1ccccc1C`, the “activity, negative = inhibition” value was -2.52% (inactive). With `COc1cc(COCC(O)CN2CCN(Cc3ccc4c(c3)OCO4)CC2)cc(OC)c1OC` (stereo not given), the “activity, negative = inhibition” value was -0.814% (inactive).
